Shown are actives, neighbours in structure and some others; about 11% of the full set was active somewhere.
NPR1 antag = blocks ANP-stimulated signaling of human Npr1 receptor; actives 1.6% (n = 76,000); Potency, µM (highest dose often 46.3 µM), hits mostly inhibitors; P16066; AID 1347048; HEK293 hNpr1 GloSensor cGMP, ANP-stimulated luminescence; further: nearly all actives have a fitted effect of over 60% in size
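Compound pre-incubated 30 min at room temperature on GloSensor-loaded HEK293 cells stably carrying hNpr1 and the pGS-40F cGMP biosensor. Stimulation uses hNppA at 0.1 nM final; luminescence is taken at baseline and 20 min post-agonist.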
HEK cytotox = kills HEK 293 cells; HEK 293 viability, ATP luminescence (CellTiter-Glo), 48-72 h; actives 6.6% (n = 94,000); Potency, µM (highest dose often 115 µM), actives largely listed as inhibitors; active means well fitted curve in the direction sought with a large enough effect; inconclusive means small, poorly fitted or top-dose-only effect, or another doubt; inactive means no such curve, though single readings can be large; an effect the other way counts as inactive or inconclusive; further: nearly all actives have a fitted effect of over 60% in size
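ATP-coupled CellTiter-Glo luminescence served as viability read-out, recorded 10 min after reagent addition at room temperature. HEK 293 cells, 250 cells/well, had been incubated with pintool-transferred compound for 48 or 72 hr at 37 degree Celsius.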
NIH3T3 tox = kills NIH 3T3 cells | NIH 3T3 viability, CellTiter-Glo ATP luminescence, 48-72 h | Potency, µM (titrated, usually from 96.7 µM), most hits filed as inhibitors | actives 4.3% (n = 94,000); active means well fitted curve in the direction sought with a large enough effect; inconclusive means small, poorly fitted or top-dose-only effect, or another doubt; inactive means no such curve, though single readings can be large; an effect the other way counts as inactive or inconclusive; further: nearly all actives have a fitted effect of over 55% in size
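First NIH 3T3 cells are plated at 400 cells/well; next compound is pinned in; then plates incubate 48 or 72 hr at 37 °C; finally CellTiter-Glo is added and luminescence read after 10 min.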
FLuc inh = inhibitors of firefly (Photinus pyralis) luciferase; P08659; purified P. pyralis luciferase, luminescence, biochemical; Potency, µM (highest dose often 115 µM), hits mostly inhibitors; actives 2.5% (n = 76,000); AID 1347043; active means well fitted curve in the direction sought with a large enough effect; inconclusive means small, poorly fitted or top-dose-only effect, or another doubt; inactive means no such curve, though single readings can be large; an effect the other way counts as inactive or inconclusive; further: nearly all actives have a fitted effect of over 65% in size
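Luminescence read by CCD imager after adding enzyme (10nM final) to wells holding compound, titrated in qHTS. Substrates 10uM each D-luciferin and ATP; buffer 50mM Tris acetate pH 7.5, 10mM Mg acetate, Tween-20, BSA.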
NPR1 antag cnf = hNpr1 antagonism, confirmation assay. Potency, µM (doses to about 57.6 µM), most hits filed as inhibitors. HEK293 hNpr1 cGMP GloSensor luminescence, ANP-stimulated. shares compounds with NPR1 antag. actives 76% (n = 1,400); further: nearly all actives have a fitted effect of over 70% in size
Npr2 selectivity = antagonizes human Npr2, subtype selectivity check | shares compounds with NPR1 antag | HEK293 hNpr2 GloSensor cGMP luminescence, CNP-stimulated | Potency, µM (titrated, usually from 57.6 µM), actives largely listed as inhibitors | actives 67% (n = 1,400) | AID 1347046; further: nearly all actives have a fitted effect of over 70% in size
Target sequence (P20594 whole entry, looked up): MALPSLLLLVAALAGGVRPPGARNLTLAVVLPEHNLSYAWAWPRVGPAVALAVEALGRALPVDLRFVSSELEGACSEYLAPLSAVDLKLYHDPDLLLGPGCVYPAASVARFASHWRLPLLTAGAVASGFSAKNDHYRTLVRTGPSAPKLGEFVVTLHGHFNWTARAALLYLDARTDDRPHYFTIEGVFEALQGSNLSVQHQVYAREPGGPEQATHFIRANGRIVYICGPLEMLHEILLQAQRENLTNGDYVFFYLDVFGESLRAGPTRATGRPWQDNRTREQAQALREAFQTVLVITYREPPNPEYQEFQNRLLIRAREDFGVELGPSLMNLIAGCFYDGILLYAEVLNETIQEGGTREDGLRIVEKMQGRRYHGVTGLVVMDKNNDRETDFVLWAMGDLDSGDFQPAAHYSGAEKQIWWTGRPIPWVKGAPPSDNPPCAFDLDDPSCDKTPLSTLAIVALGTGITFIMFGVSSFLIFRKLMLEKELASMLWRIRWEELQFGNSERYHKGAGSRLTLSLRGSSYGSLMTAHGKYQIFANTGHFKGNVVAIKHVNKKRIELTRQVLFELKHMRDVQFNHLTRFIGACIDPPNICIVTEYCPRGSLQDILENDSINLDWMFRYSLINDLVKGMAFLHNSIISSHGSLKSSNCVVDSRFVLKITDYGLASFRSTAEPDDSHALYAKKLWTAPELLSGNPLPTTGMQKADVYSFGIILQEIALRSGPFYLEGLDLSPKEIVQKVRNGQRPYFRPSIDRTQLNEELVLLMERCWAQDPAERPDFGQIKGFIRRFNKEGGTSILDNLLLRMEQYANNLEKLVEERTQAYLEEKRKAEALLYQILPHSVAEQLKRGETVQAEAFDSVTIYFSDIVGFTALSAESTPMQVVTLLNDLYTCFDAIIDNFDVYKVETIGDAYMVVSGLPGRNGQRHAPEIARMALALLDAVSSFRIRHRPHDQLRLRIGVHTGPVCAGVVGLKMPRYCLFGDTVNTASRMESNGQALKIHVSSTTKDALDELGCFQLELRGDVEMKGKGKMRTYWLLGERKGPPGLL
FLuc inh counter = FLuc enzyme inhibition, Npr1 counter-screen; Potency, µM (series often up to 57.6 µM), usual class: inhibitors; purified FLuc enzyme, luminescence, Km substrate; shares compounds with NPR1 antag; actives 0.7% (n = 1,400); active means well fitted curve in the direction sought with a large enough effect; inconclusive means small, poorly fitted or top-dose-only effect, or another doubt; inactive means no such curve, though single readings can be large; an effect the other way counts as inactive or inconclusive
GloSensor cGMP = reduces cGMP signal in GloSensor control cells. shares compounds with NPR1 antag. HEK293 GloSensor cGMP, SNP-stimulated, luminescence. Potency, µM (series often up to 57.6 µM), most hits filed as inhibitors. actives 69% (n = 1,400); further: nearly all actives have a fitted effect of over 70% in size
Numbers stand for hits. Unless noted, the call rests on the fitted dose curve.

Screening Cc1cccc(OCCc2noc(C3CCCCN3)n2)c1 (centres undefined) returned NPR1 antag inactive, HEK cytotox inactive, NIH3T3 tox inactive and FLuc inh inactive.
For Cc1ccc(S(=O)(=O)Nc2ccc3c(c2)CN(CCc2ccc(F)cc2)C(=O)C(C)O3)cc1F (centres undefined) the results were NPR1 antag inactive, HEK cytotox inconclusive, NIH3T3 tox inconclusive and FLuc inh inactive.
`CCC(O)C(=O)N1CCc2onc(-c3ccc(-c4ccccc4)cc3)c2C1` (centres undefined) gave NPR1 antag 11µM, HEK cytotox inconclusive, NIH3T3 tox inconclusive, FLuc inh inactive, NPR1 antag cnf 24µM, Npr2 selectivity 24µM, FLuc inh counter inconclusive and GloSensor cGMP 24µM.
For CCN(CC)Cc1nc(C2(O)CCN(Cc3ccccc3O)CC2)cs1 the results were NPR1 antag inactive, HEK cytotox inactive, NIH3T3 tox inconclusive and FLuc inh inactive.
For CC(C)(C)c1ccc(-c2cc(C[C@H]3CNCC[C@H]3CC(=O)N3CCN(c4ccc(F)cc4)CC3)no2)cc1 the results were NPR1 antag inactive, HEK cytotox inconclusive, NIH3T3 tox inconclusive and FLuc inh inactive.
For O=C(NCc1ccccc1)C1CN(C2CCCC2)C(=O)N1 (centres undefined) the results were HEK cytotox inactive and NIH3T3 tox inactive.
CCN(Cc1ccncc1)C(=O)CC(c1ccccc1)c1ccc2c(c1)OCO2 (centres undefined) was read as NPR1 antag inconclusive, HEK cytotox inconclusive, NIH3T3 tox inactive, FLuc inh inactive, NPR1 antag cnf inconclusive, Npr2 selectivity 14µM, FLuc inh counter inactive and GloSensor cGMP inactive.
Clc1cccnc1-c1cc(NCc2ccccn2)nc2[nH]ccc12 was read as NPR1 antag inactive, HEK cytotox inconclusive, NIH3T3 tox inactive and FLuc inh inactive.
Cn1ccc(NC(=O)c2ccc3c(c2)NC(C)(CCCCc2ccccc2)CO3)n1 (centres undefined) was read as NPR1 antag 10µM, HEK cytotox 45µM, NIH3T3 tox 40µM, FLuc inh inactive, NPR1 antag cnf 14µM, Npr2 selectivity 20µM, FLuc inh counter inactive and GloSensor cGMP 13µM.
O=C1COc2ccc(-c3ccc4c(c3)OCO4)nc2CN1Cc1ccc(F)cc1 was read as NPR1 antag inconclusive, HEK cytotox 56.2µM, NIH3T3 tox inconclusive, FLuc inh inactive, NPR1 antag cnf inconclusive, Npr2 selectivity 35.3µM, FLuc inh counter inactive and GloSensor cGMP inconclusive.
`O=C(Nc1cccc(F)c1)Nc1cccc(-c2nnc3n2CCCC3)c1` gave NPR1 antag inactive, HEK cytotox inactive, NIH3T3 tox inactive and FLuc inh inactive.
O=C(NCc1ccccc1)c1ccc2nnc(-c3ccoc3)n2c1 was read as HEK cytotox inactive and NIH3T3 tox inconclusive.
O=C(c1cccs1)N1CCCN(c2cc(-c3ccc(F)cc3)[nH]n2)CC1 was read as NPR1 antag inactive, HEK cytotox inconclusive, NIH3T3 tox inactive and FLuc inh inactive.
Screening Cc1ccc2[nH]c(=O)c(CCC(=O)NC3CCN(Cc4ccccc4)CC3)cc2c1 returned NPR1 antag inactive, HEK cytotox inactive, NIH3T3 tox inactive and FLuc inh inactive.
Cc1ccc(C2(C(=O)NC(C)c3cnc(-c4ccncc4)nc3C)CC2)cc1 (centres undefined) was read as NPR1 antag inconclusive, HEK cytotox inconclusive, NIH3T3 tox inconclusive, FLuc inh inactive, NPR1 antag cnf inconclusive, Npr2 selectivity inconclusive, FLuc inh counter inactive and GloSensor cGMP inactive.
For COc1ccc(-n2nc(C)c([C@@H]3C=C[C@@H](NS(=O)(=O)c4cccs4)C3)c2C)cc1 the results were NPR1 antag inconclusive, HEK cytotox inconclusive, NIH3T3 tox inconclusive, FLuc inh inactive, NPR1 antag cnf inconclusive, Npr2 selectivity inconclusive, FLuc inh counter inactive and GloSensor cGMP 35µM.
For Cn1nccc1CN1CCn2c(nn(-c3ccc(C(F)(F)F)cc3)c2=O)C1 the results were HEK cytotox inconclusive, NIH3T3 tox inconclusive, NPR1 antag cnf inconclusive, Npr2 selectivity inconclusive, FLuc inh counter inactive and GloSensor cGMP inconclusive.
CCNC(=O)N1CC(C(=O)NCc2cccc(C)c2)CC(c2ccc(F)c(C)c2)C1 (centres undefined) was read as NPR1 antag 22µM, HEK cytotox inconclusive, NIH3T3 tox inconclusive, FLuc inh inactive, NPR1 antag cnf inconclusive, Npr2 selectivity inconclusive, FLuc inh counter inactive and GloSensor cGMP inconclusive.
`CC1Oc2ccc(NC(=O)c3ccc(F)cc3)cc2CN(Cc2ccc3c(c2)OCO3)C1=O` (centres undefined) gave NPR1 antag inconclusive, HEK cytotox inconclusive, NIH3T3 tox inconclusive, FLuc inh inactive, NPR1 antag cnf 24µM, Npr2 selectivity inconclusive, FLuc inh counter inactive and GloSensor cGMP 31µM.
Screening O=C(NC1CCOCC1)c1ccc2c(c1)OCCN(c1cccc(OC(F)(F)F)c1)C2 returned NPR1 antag inconclusive, HEK cytotox 31.6µM, NIH3T3 tox inconclusive, FLuc inh inactive, NPR1 antag cnf 39.6µM, Npr2 selectivity inconclusive, FLuc inh counter inactive and GloSensor cGMP 44.4µM.
Screening CN(C)C[C@H]1O[C@H](Cc2cc(-c3cccc(O)c3)on2)CC[C@@H]1O returned NPR1 antag 28µM, HEK cytotox inactive, NIH3T3 tox inactive, FLuc inh inactive, NPR1 antag cnf inconclusive, Npr2 selectivity inactive, FLuc inh counter inactive and GloSensor cGMP inconclusive.
Screening COC(=O)CNC(=O)c1cn2cc(-c3cccc(OC)c3)sc2n1 returned HEK cytotox inactive and NIH3T3 tox inconclusive.
`O=C(CCC1CCCC1)NCC(=O)N1CCCCCCNC(=O)CC1c1ccccc1` (centres undefined) gave NPR1 antag inactive, HEK cytotox inactive, NIH3T3 tox inactive and FLuc inh inactive.
`CC1(C)[C@H]2CC[C@@H](CNC(=O)c3ccccn3)[C@@H]1C2` gave NPR1 antag inactive, HEK cytotox inconclusive, NIH3T3 tox inconclusive and FLuc inh inactive.
`O=C(N[C@H]1CO[C@H]2[C@@H]1OC[C@@H]2Nc1nccc(-c2ccc(-c3ccccc3)cc2)n1)c1ccc2c(c1)OCO2` gave NPR1 antag inactive, HEK cytotox inactive, NIH3T3 tox inactive and FLuc inh inactive.

Screens as filed in PubChem BioAssay.
